Compound activity from PubChem BioAssay.
The list is not random: actives were taken first. Their share in the collection is about 1.1%.
beta cell repl: inducers of MIN6 beta-cell proliferation, primary screen, ATP luminescence, uHTS | MIN6 cells proliferation, ATPlite luminescence, 48 h; cells starved in 0.2% serum; 100% = growth in 10% serum | proliferation, % at 10 µM | 330,000 tested, 0.29% active | AID 2380, 2010;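 active = compounds whose signal lies at least 3.5 SD above the mean of all wells on their plate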
APOBEC3A inh: APOBEC3A ssDNA deaminase inhibitors, primary screen, selectivity assay for APOBEC3G inhibitor project, biochemical, FAM/TAMRA oligo cleavage fluorescence; 330,000 tested, 0.41% active; AID 493011, 2011; recombinant A3A, FAM/TAMRA ssDNA deamination fluorescence; inhibition, % at 20 µM; DNA dC->dU-editing enzyme APOBEC-3A (Homo sapiens), P31941;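 active = at least 40% inhibition at 20 µM here, with at most 30% in a related deaminase screen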
Target sequence (P31941 whole entry, looked up): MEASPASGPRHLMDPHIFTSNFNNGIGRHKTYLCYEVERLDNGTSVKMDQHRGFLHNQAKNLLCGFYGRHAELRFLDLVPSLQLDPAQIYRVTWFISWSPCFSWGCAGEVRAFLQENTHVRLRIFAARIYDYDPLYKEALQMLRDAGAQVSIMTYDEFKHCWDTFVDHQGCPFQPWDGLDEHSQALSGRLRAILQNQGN
A3G deaminase: APOBEC3G DNA deaminase inhibitors, primary screen, biochemical, fluorescence, single-stranded DNA substrate, uHTS; DNA dC->dU-editing enzyme APOBEC-3G (Homo sapiens), Q9HC16; recombinant A3G, ssDNA deamination FAM/TAMRA fluorescence; inhibition, % at 20 µM; 330,000 tested, 0.28% active;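 active = inhibition of at least 40% at 20 µM, with no more than 30% in the related APOBEC3A deaminase screen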
Target sequence (Q9HC16 whole entry, looked up): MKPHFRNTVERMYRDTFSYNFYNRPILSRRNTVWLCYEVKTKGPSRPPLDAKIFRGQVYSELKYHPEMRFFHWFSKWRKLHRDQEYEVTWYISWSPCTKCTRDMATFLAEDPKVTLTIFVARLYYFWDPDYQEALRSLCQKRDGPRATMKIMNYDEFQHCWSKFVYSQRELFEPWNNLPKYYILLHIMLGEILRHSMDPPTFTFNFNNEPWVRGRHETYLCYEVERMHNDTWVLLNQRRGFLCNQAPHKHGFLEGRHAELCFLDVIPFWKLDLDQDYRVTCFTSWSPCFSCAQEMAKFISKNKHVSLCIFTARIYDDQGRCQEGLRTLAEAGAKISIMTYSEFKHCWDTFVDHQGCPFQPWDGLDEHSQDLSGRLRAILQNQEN
A1 inh: caspase 3/7 activation in MEF A1-2A-BIM cells, primary screen, A1 inhibitor project, cell-based, luminescence, HTS. Caspase-Glo 3/7 luminescence, 3 h; percent of clofoctol response, vehicle zero. caspase activation, % (test concentration not listed). 330,000 tested, 0.066% active;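 active = over half of replicate activation scores above 10%, or exactly half above 10 with the replicate mean above 10; inconclusive = replicate mean below 10 yet half the replicates above 10; inactive = over half of replicates below 10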
Hits are given with their value; - = inactive; ? = inconclusive; . = no result shown.

SMILES	beta cell repl	APOBEC3A inh	A3G deaminase	A1 inh
COc1ccccc1-n1c(CNC(=O)c2ccc(S(=O)(=O)N3CCOCC3)cc2)n[nH]c1=S	-	-	42	-
CCCOc1ccc(/C(O)=C2/C(=O)C(=O)N(c3ccccn3)C2c2ccc(OC)cc2)cc1C (stereo not drawn)	-	-	-	-
CCS(=O)(=O)c1ncc(Cl)c(C(=O)Nc2ccc(C)cc2)n1	-	-	-	?
CCOc1cc(/C=C2/C(=N)N3C=CSC3=NC2=O)ccc1OCCCOc1ccccc1C	-	-	-	41
CC1(C)CC(=O)C=C(c2cccs2)C1	-	-	-	-
C=CCn1c(SCC(=O)NCCO)nc2sc(C)c(C)c2c1=O	13	-	-	-
Cc1cc(C(=O)NCCCN2CCN(C3CCCCC3)CC2)n(-c2ccccc2)n1	-	43	-	-
O=C1C=CC(=O)N1c1cccc(-c2ccccc2)c1	-	-	-	13
CCN(CC(=O)Nc1c(F)cccc1F)C(=O)/C=C/c1ccc(C)cc1	-	-	-	12
CCn1c(SCC(=O)NCC2CCCO2)nnc1-c1ccc(S(=O)(=O)N2CCN(C)CC2)cc1 (stereo not drawn)	-	-	-	-
COc1cccc(N(CC(=O)NCC2CCCO2)C(=O)CNS(=O)(=O)c2ccccc2)c1 (stereo not drawn)	8.4	-	-	-
O=C(Nc1cc(S(=O)(=O)N2CCOCC2)ccc1O)c1ccc(S(=O)(=O)N2CCCCC2)cc1	-	-	-	-
CSc1nc2ccc(NS(=O)(=O)c3ccc(Br)s3)cc2s1	-	-	-	-
CCCCC1CCC(C(=O)N(CC(C)C)c2c(N)n(Cc3ccccc3)c(=O)[nH]c2=O)CC1 (stereo not drawn)	-	-	-	29
CCOC(=O)Cc1csc(/N=C/c2c(O)n(-c3ccc(C)c(C)c3)c(=O)c3ccccc23)n1	-	-	-	22
CC1(C)Oc2ccc(/C=C/C(=O)N3CCOCC3)c(O)c2C(N2CCOCC2)C1O (stereo not drawn)	-	-	-	-
Cc1ccc(S(=O)(=O)Nc2c(O)ccc3ccccc23)cc1	-	-	-	-
Cc1cc(C)c2c(=O)n(CC(=O)NCCCN3CCOCC3)sc2n1	-	-	54	-
CC(C)CN(C(=O)CN1C(=O)NC(c2ccccc2)(c2ccccc2)C1=O)C1CCS(=O)(=O)C1 (stereo not drawn)	-	-	-	-
Cc1ccccc1CS(=O)(=O)CCC(=O)NCCCN1CCN(c2ccccc2F)CC1	-	-	-	-
CC(C)(C)NC(=O)CSc1nc2cc(S(=O)(=O)N3CCCCC3)ccc2o1	-	-	-	-
CC1=C/C(=N\OS(=O)(=O)c2ccccc2)C(C)=CC1=O	-	-	-	17
CC(C)(C)C1=CC=C(C(C)(C)C)C(=O)C1=O	-	-	-	6.4
O=C(COc1ccc(/C=N/NC(=O)c2cc3ccccc3o2)cc1Br)Nc1ccccc1	-	-	-	27
COc1ccc(CCNC(=O)CN2c3cccc4cccc(c34)S2(=O)=O)cc1OC	-	-	-	-
SMILES	beta cell repl	APOBEC3A inh	A3G deaminase	A1 inh
Cc1ccc(C)c(NC(=S)NC(NC(=O)Cc2cccc3ccccc23)C(Cl)(Cl)Cl)c1 (stereo not drawn)	-	-	-	12
N=Nc1c(O)n(CC(=O)Nc2ccccc2)c2ccccc12	-	-	-	-
CCc1ccc(C2C3=C(CC(C)(C)CC3=O)Nc3c2c(=O)[nH]c2nc(C)nn32)cc1 (stereo not drawn)	-	-	-	6.1
CCOc1cccc(C(=O)Nc2cccc(-c3nnc(-c4ccc(C)cc4)o3)c2)c1	-	-	-	20
CCCCN(C(=O)C1CCCC1)c1c(N)n(Cc2ccccc2)c(=O)[nH]c1=O	-	-	-	-
Cc1ccc(CS(=O)(=O)c2ncc(Cl)c(C(=O)Nc3nnc(C(C)C)s3)n2)cc1	-	-	-	-
COc1cc(NC(=O)c2cccc(C)c2)ccc1NC(=O)c1cc2ccccc2o1	-	-	-	8.2
CC(=O)N[C@H]1[C@H](Oc2ccc3c(c2)CCC2C3CC[C@]3(C)C(=O)CCC23)O[C@H](CO)[C@@H](O)[C@@H]1O (stereo partly drawn)	-	-	-	-
COCCCNC(=S)NCCc1ccc(F)cc1	-	-	-	-
COc1ccc(/C=C/c2cc(C(F)(F)F)on2)cc1	-	-	-	-
Cc1cccc(C(=O)N[C@H](C(=O)NCCc2ccc(Cl)cc2)C(C)C)c1	-	-	-	-
Cc1cccc(-c2nnc3n2N=C(c2ccccc2Br)CS3)c1	7.3	-	-	-
CCN(CC)C(=O)Cn1cc(SCC(=O)NC2CCCC2)c2ccccc21	-	-	-	-
NNC(=O)C1COc2cc3ccccc3cc2O1 (stereo not drawn)	-	61	-	-
O=C1COc2ccc(N3C(=O)C=CC3=O)cc2N1	-	-	49	-
CC1(C)c2cc(O)ccc2OC1N1CCOCC1 (stereo not drawn)	-	-	-	9.5
CCNS(=O)(=O)c1ccc(CCC(=O)NCc2ccc(C)cc2)cc1	-	-	-	-
O=C(CSc1nnc(-c2ccncc2)o1)Nc1ccc(F)c(F)c1	-	-	-	21
CC(C)(C)C(=O)NC(=S)Nc1cc(C(=O)O)ccc1Cl	-	-	-	-
Cc1cc(C)c2c(=O)n(CC(=O)NCCCN3CCN(c4ccccc4F)CC3)sc2n1	-	-	53	-
O=C(COc1ccccc1[N+](=O)[O-])Nc1ccc(NC(=O)c2cc3ccccc3o2)cc1	-	-	-	7.5
CC1=NN(c2ccccc2)C(=O)C1(C)C	-	-	-	-
CCOc1cc(/C=C\[N+](=O)[O-])ccc1OCC(=O)Nc1ccccc1C	-	-	-	31
CC1CC(C)CN(C(=O)c2ccc(-c3ccc([N+](=O)[O-])cc3)o2)C1 (stereo not drawn)	-	-	-	10
c1ccc(CCc2nn3c(Cn4nnc5ccccc54)nnc3s2)cc1	-	-	-	-
COc1ccc2c(-c3cc4ccc(OCc5ccc(F)cc5)cc4oc3=O)cc(=O)oc2c1	.	.	.	9.6
COc1ccc(CCNS(=O)(=O)c2ccc(-n3cnnn3)cc2)cc1OC	-	-	-	-
O=C(N/N=C\c1ccccn1)C1COc2cc3ccccc3cc2O1 (stereo not drawn)	-	-	-	-
S=c1[nH]nc(-c2ccncc2)n1/N=C/c1cccc(Cl)c1	-	-	53	-
